# The sample as a whole holds a higher share of hits than the screen did.
# PI4K2A inh: inhibitors of human PI4K2A. hit rate 0.13% among 420,000. activity change, negative = inhibition, % at 76.9 µM. Q9BTU6. purified PI4K2A, ADP-Glo luminescence, 1 h; hits give low values; in the data active = activity change below about -50%; inconclusive = mostly about -30% to -49%;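 note: -100% = wells without enzyme as full effect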
#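 Compounds are screened against recombinant PI4K2A using PI as substrate and ATP, the latter dispensed at 300 microM. Reactions run one hour at ambient temperature before ADP-Glo detection; full inhibition defined by wells lacking enzyme.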
# Tb PFK inh-1: T. brucei PFK enzyme inhibition. hit rate 0.17% among 330,000. T. brucei PFK, ADP-Glo luminescence. Potency, µM (doses to about 57.5 µM), inactives show top-dose activity, negative = inhibition, most hits filed as inhibitors. O15648. AID 485367;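 note: potency is the fitted concentration of half-maximal effect; 0% = uninhibited 1x PFK enzyme wells and -100% = no-enzyme wells; nearly all actives have a fitted effect of over 60% in size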
#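 Compounds were pin-transferred as a titration series up to 57 uM into substrate buffer (0.5 mM F6P, 0.1 mM ATP, pH 8.0), then 1.25 nM PFK was added and reactions ran 45 min before ADP-Glo detection.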
# PI5P4Ka inh: blocks human PI5P4K alpha kinase activity; PI5P4Kalpha enzyme, ADP-Glo luminescence, 60 min; hits give low values; max response, %; hit rate 1.2% among 330,000; AID 652105; active = max response of -50% or lower; inconclusive = between -30% and -50%; inactive = -30% or higher; note: value at the top dose of about 77 µM; % is set by controls: 0 for no effect and ±100 for the full control effect
#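 Single end-point luminescence (ADP-Glo) quantified ADP from PI5P4Kalpha turnover; ATP 5 microM final, 1 h at RT, 0.1% CHAPS and 0.28 mM EGTA in HEPES pH 7.4.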
# Pin1 inhibitor: blocks the human prolyl isomerase Pin1; hit rate 0.009% among 390,000; Potency, µM (doses to about 115 µM), without a hit: at the highest dose activity, negative = inhibition, hits mostly inhibitors; AID 504891; Pin1 FP peptide displacement, HiFluor488, 10 min; active = well fitted inhibition curve with a large enough effect in the polarisation, with a control signal flat, not every such curve was filed as active; inconclusive = small, poorly fitted or top-dose-only effect, or effect the other way, or a change in a side signal; inactive = no such curve, though single readings can be large or run the other way; the % refers to the polarisation; note: potency is the fitted concentration of half-maximal effect; % is set by controls: 0 for no effect and ±100 for the full control effect
# Target sequence (Q13526 whole entry, looked up): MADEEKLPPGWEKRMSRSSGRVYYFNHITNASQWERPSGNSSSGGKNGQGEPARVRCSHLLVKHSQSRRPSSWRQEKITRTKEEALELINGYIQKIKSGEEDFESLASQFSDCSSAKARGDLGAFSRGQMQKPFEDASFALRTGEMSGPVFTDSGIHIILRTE
# Tb PGK inh: blocks T. brucei phosphoglycerate kinase | P07378 | PGK/GAPDH coupled, Kinase-Glo luminescence, 60 min | Potency, µM (top dose mostly 57.5 µM), without a hit: at the top dose activity change, negative = inhibition, most hits filed as inhibitors | hit rate 0.043% among 380,000; note: potency is the fitted concentration of half-maximal effect; % is set by controls: 0 for no effect and ±100 for the full control effect; nearly all actives have a fitted effect of over 60% in size
# Target sequence (P07378 whole entry, looked up): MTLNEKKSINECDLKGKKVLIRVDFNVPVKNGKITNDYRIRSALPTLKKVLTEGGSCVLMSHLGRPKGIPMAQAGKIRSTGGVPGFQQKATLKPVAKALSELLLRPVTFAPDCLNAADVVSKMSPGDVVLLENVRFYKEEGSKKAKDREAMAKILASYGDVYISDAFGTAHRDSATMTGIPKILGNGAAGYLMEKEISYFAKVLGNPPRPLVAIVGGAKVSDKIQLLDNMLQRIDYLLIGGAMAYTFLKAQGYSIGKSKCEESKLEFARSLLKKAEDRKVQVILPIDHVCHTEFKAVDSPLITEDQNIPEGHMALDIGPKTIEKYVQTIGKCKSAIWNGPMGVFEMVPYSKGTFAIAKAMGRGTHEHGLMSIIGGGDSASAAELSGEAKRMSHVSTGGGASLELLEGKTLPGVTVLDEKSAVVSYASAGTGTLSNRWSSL
#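 Recombinant glycosomal PGK reaction used 1,3-bisphosphoglycerate generated in-well by GAPDH (100nM final) in 100mM TEA pH 7.6, 5mM MgCl2, 0.01% Tween-20. After 60 minutes at room temperature, ATP was read by Kinase-Glo Plus luminescence end-point.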
# Tb PFK KinaseGlo: orthogonal confirmation of T. brucei phosphofructokinase inhibitors. Potency, µM (doses to about 57.5 µM), inactives show top-dose inhibition. AID 504636. shares compounds with Tb PFK inh-1. Tb PFK enzyme, ATP depletion, Kinase-Glo Plus luminescence. hit rate 47% among 1,100; calls by dose curve; note: potency is the fitted concentration of half-maximal effect; nearly all actives have a fitted effect of over 60% in size
# Tb PFK inh-2: T. brucei PFK enzyme inhibition, hit validation. shares compounds with Tb PFK inh-1. hit rate 41% among 1,100. purified T. brucei PFK, ADP-Glo luminescence, 45 min. Potency, µM (doses to about 57.5 µM), without a hit: top-dose activity change, negative = inhibition, usual class: inhibitors. AID 504637;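 note: potency is the fitted concentration of half-maximal effect; plate controls were full PFK enzyme control for no effect and no enzyme control for full effect; nearly all actives have a fitted effect of over 60% in size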
# * = called active by the depositor; i = inactive; ? = inconclusive; · = no result shown; ! = repeats disagree; [ ] = remark or other dose. Unless noted, calls come from the whole dose curve; as a rule, active = well fitted curve in the direction sought with a large enough effect; inconclusive = small, poorly fitted or top-dose-only effect, or another doubt; inactive = no such curve, though single readings can be large; an effect the other way counts as inactive or inconclusive.
SMILES,PI4K2A inh,Tb PFK inh-1,PI5P4Ka inh,Pin1 inhibitor,Tb PGK inh,Tb PFK KinaseGlo,Tb PFK inh-2
COC(=O)C1=C(c2ccc(OC)c(OC)c2)C[C@@H]2CC[C@H]1N2C(=O)N1CCc2cc(OC)c(OC)cc2C1,2.1,-9.9%,-4.2,3.1%,-5.5%,·,·
O=[N+]([O-])c1ccc(NCc2ccncc2)cc1,-1.1,5.36µM*,-1.7,-2.7%,2.3%,3.38µM*,7.57µM*
O=C(NNC(=O)c1cc2ccccc2cc1O)c1cccs1,-5.1,?,0.3,-4.4%,-6.4%,-28.9%,?
CN(C)S(=O)(=O)c1ccc(NC(=O)C2COc3ccccc3O2)cc1 (configuration not stated),-1.7,19µM*,4.4,0.7%,1.8%,12µM*,26.9µM*
C[C@H]1OC[C@@H](C[N+](C)(C)C)O1,-4.6,2.6%,-19.4,0.5%,-3.5%,·,·
CC(=O)Nc1cc(C(=O)N2CCC3(CC2)OCCO3)ccc1S(=O)(=O)c1ccc(Cl)cc1,3.0,0.3%,·,-1.0%,-1.1%,·,·
O=C(N/N=C/c1ccncc1)c1ccc(NC(=O)c2cccc(Cl)c2)cc1,5.1,?,-0.8,-16.7%,-9.7%,-28.3%,?
COc1ccccc1/C=C/C(=O)NCC(=O)N/N=C/c1ccccc1[N+](=O)[O-],-5.5,?,-3.2,7.4%,-7.1%,-32.2%,?
COc1ccc(CN2CCCC(C(=O)c3ccc(Cl)cc3)C2)c(O)c1 (configuration not stated),0.6,-3.1%,7.9,-3.4%,3.1%,·,·
CN1CCCC(C(=O)c2ccccc2)C1 (configuration not stated),-6.7,-1.4%,2.4,-14.5%,i,·,·
COc1ccc(CN2C(=O)NC(=O)/C(=C\c3cc(OC)c(OC)c(OC)c3)C2=O)cc1,?,-8.5%,?,9.2%,-11.4%,·,·
O=C(Nc1ccc(S(=O)(=O)Nc2ccccc2)cc1)C1COc2ccccc2O1 (configuration not stated),2.1,10.7µM*,·,0.2%,-2.8%[11.5 µM],12µM*,30.1µM*
CCN(CC)c1ccc(/C=C2\C(=O)NC(=S)N(C)C2=O)o1,-3.7,-3.9%,-3.4,?,-2.5%,·,·
O=C(NN1C(=O)CSC1=S)C(=O)NN1C(=O)CSC1=S,-13.7,?,-67.5*,·,-12.8%,?,-9.5%
ClC(Cl)(c1nnnn1-c1ccccc1)c1nnnn1-c1ccccc1,?,10.7µM*,?,-6.6%,-5.2%,3.38µM*,10.7µM*
CCCOP(=O)(O)c1c([N+](=O)[O-])cc(C(F)(F)F)cc1[N+](=O)[O-] (tested in a mixture with another compound),-1.2,1.8%,·,13.0%,-3.2%,·,·
CC(/C=C\c1cccnc1)=C/C(=O)O,-2.4,15.1µM*!,9.1,-19.5%,?,?,26.9µM*
Cc1nc2c(c(=O)[nH]1)C(c1ccccc1Cl)c1c(c3ccccc3oc1=O)O2 (configuration not stated),-5.0,-3.2%,1.8,2.0%,-8.5%,·,·
COc1cc2c(c(OC)c1OC)-c1ccc(C(=O)O)cc1[C@@H](NC(C)=O)CC2,-2.8,·,·,-0.7%,-8.3%,·,·
CC/C(=N\Nc1ccccc1)c1c(O)n(C)c(=O)n(C)c1=O,2.0,-0.6%,-4.8,3.2%,3.0%,·,·
CCCNC(=O)Cn1sc2nc(C)cc(C)c2c1=O,-2.7,8.49µM*,-83.4*,0.7%,1.6%,?,8.49µM*
CCCCCCn1c(O)c(/C=N/N2CCCCCC2)c(=O)[nH]c1=O,-0.3,2.5%,-0.5,-3.0%,3.0%,·,·
CCOC(=O)[C@]12Cc3c(cc(OC)c(OC)c3OC)[C@H]1N(C(C)C)C(=O)c1ccccc12,5.8,·,-2.0,·,·,·,·
COCCN1C(=O)NC(=O)/C(=C\c2ccc(F)cc2)C1=O,-11.4,3.4%,-24.0,6.5%,-8.7%,·,·
Nc1nnc(Cc2ccc(Cl)c(Cl)c2)s1,2.6,19µM*,-3.4,-1.7%,-6.0%,7.57µM*,19µM*
SMILES,PI4K2A inh,Tb PFK inh-1,PI5P4Ka inh,Pin1 inhibitor,Tb PGK inh,Tb PFK KinaseGlo,Tb PFK inh-2
CC(=NCCc1c[nH]c2ccccc12)c1c(O)n(Cc2ccccc2)c(=O)[nH]c1=O,-2.9,0.5%,-12.6,30.6%,-2.6%,·,·
NC(=S)N=Nc1ccc(NN=C(N)N)cc1,-5.2,?,-84.1*,-5.7%,-6.8%,6.75µM*,13.5µM*
COc1cccc(CCNCc2c(F)cccc2F)c1,0.8,-4.9%,-4.7,4.5%,i,·,·
COc1ccc(CCNCc2cccn2C)cc1,-8.3,-0.8%,-0.3,2.5%,i,·,·
CC(=O)OC(C)(C)/C=C/C(=O)[C@](C)(O)[C@H]1[C@H](O)C[C@@]2(C)[C@@H]3CC=C4[C@H](C[C@H](O)C(=O)C4(C)C)[C@]3(C)C(=O)C[C@]12C,-7.0,-0.9%,-4.0,1.7%,-8.2%,·,·
O=[N+]([O-])c1cccc(O)c1,0.9,-15.2%,1.5,-5.5%,3.7%,·,·
O=C(NN=Cc1ccc(N(CCCl)CCCl)cc1Cl)c1cccnc1,-5.9,·,2.6,2.7%,i,·,·
CCN(C1CCCCC1)S(=O)(=O)c1ccc(S(=O)(=O)N(CC(=O)Nc2ccccc2)C2CC2)cc1,-7.6,-0.8%,·,20.2%,-4.7%,·,·
Cc1cc(C)c2c(=O)n(CC(=O)N3CCC(N4CCCCC4)CC3)sc2n1,-0.2,2.39µM*,-80.7*,-0.5%,-7.1%,?,3.01µM*
O=C(c1cc(C(=O)NCc2ccccc2)c(=O)n(Cc2ccccc2)c1)c1cc(Br)ccc1O,1.4,-4.1%,5.5,?,-4.8%,·,·
Oc1ccc(/C=N/NC(=S)Nc2cccnc2)c(O)c1O,-3.0,?,-96.4*,?,-9.5%,3.01µM*,7.57µM*
Cc1ccc(S(=O)(=O)N(C(=O)c2ccncc2)c2ccc(OC(=O)c3ccncc3)c3ccccc23)cc1,1.7,16.9µM*,-25.9,-0.6%,-2.1%,2.39µM*,2.69µM*
CCOC(=O)C1CCCN(C(=O)Cn2sc3nc(C)cc(C)c3c2=O)C1 (configuration not stated),-1.5,1.51µM*,-80.9*,2.3%,-8.0%,?,3.79µM*
O=C(Nc1ccc2nc(SCC(=O)N3CCCc4ccccc43)sc2c1)c1ccccc1F,-3.7,·,·,28.7%,5.7%,·,·
O=[N+]([O-])c1ccc(Cc2ccncc2)cc1,5.9,?,6.0,0.5%,2.3%,?,30.1µM*
FC(F)(F)c1ccc(CNCCc2ccc3c(c2)OCO3)cc1,-4.3,0.5%,-2.1,-2.5%,-5.4%,·,·
Cc1cc(N(C)C)ccc1[N+](=O)[O-],-1.7,?,7.9,4.1%,-5.8%,?,30.1µM*
COc1cc(OC)c(OC)cc1/C=C1\C(=O)NC(=O)N(Cc2ccccc2)C1=O,-23.4,-3.3%,-24.6,21.3%,6.0%,·,·

# Assay outcomes: PubChem, National Center for Advancing Translational Sciences (NCATS)
